Source: PubChem BioAssay
PPC-1+TRAIL kill: compounds killing PPC-1 cancer cells with TRAIL present, primary screen, TRAIL potentiator project, ATPLite luminescence, uHTS; PPC-1 cells + TRAIL, ATPLite viability luminescence; cell killing (% activity), % at 4 µM or 5 µM; actives 0.41% (n = 220,000);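 active means cell killing above 50% in the first pass at 4 µM, then a duplicate retest at 5 µM averaging 50% or more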;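 further: plate controls were cells with TRAIL plus DMSO for no effect and medium-only wells lacking cells for full effect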
SENP7 block: SENP7 protease inhibitors, primary screen, biochemical, luminescence, uHTS | recombinant SENP7, Z-RLRGG-aminoluciferin luminescence, 40 min | Sentrin-specific protease 7 (Homo sapiens), Q9BQF6 | inhibition, % at 5 µM | actives 1.5% (n = 330,000) | AID 434973, 2010;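 active means inhibition above about 50% at the single test dose, limit read from the data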;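 further: plate controls were DMSO with enzyme for no effect and no enzyme buffer wells for full effect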
TRAIL sens C8: viability loss with TRAIL in NB7+C8 cells, primary screen, TRAIL sensitizer project, cell-based, ATPlite luminescence; inhibition (viability loss, TRAIL sensitization), % at 10 µM; actives 1% (n = 360,000); AID 624354, 2012;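 active means compounds causing at least 50% loss of cell viability in the single-dose screen, relative to plate controls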
SENP8 block-1: SENP8 protease inhibitors, primary screen, biochemical, luminescence | actives 1.2% (n = 330,000) | Sentrin-specific protease 8 (Homo sapiens), Q96LD8 | purified SENP8, Z-RLRGG-aminoluciferin cleavage | inhibition, % at 10 µM; in the data active means inhibition above about 50%
SENP6 inh: SENP6 protease inhibitors, primary screen, biochemical, luminescence, uHTS; Recombinant SENP6 catalytic domain, aminoluciferin luminescence; inhibition, % at 10 µM; actives 1.8% (n = 330,000); Sentrin-specific protease 6 (Homo sapiens), Q9GZR1;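 active means inhibition above about 50% at the single tested dose, limit read from the data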;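 further: plate controls were DMSO wells with enzyme for no effect and DMSO wells lacking enzyme for full effect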
Target sequence (Q9GZR1 628-1112 limits assumed): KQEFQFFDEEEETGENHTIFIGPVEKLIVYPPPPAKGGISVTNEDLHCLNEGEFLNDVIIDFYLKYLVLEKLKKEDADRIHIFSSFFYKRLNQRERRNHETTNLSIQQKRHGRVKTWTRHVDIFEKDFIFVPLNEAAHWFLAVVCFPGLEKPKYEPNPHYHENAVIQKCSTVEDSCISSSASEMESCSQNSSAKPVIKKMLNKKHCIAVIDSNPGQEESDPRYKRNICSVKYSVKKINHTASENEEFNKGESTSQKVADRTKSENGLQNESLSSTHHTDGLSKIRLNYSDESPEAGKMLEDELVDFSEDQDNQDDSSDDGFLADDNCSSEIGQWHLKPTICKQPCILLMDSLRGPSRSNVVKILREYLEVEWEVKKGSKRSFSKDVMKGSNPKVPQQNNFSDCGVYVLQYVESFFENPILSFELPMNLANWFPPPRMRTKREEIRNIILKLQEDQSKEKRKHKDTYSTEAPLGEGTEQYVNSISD
SENP8 block-2: human SENP8 protease inhibitors, primary screen, biochemical, fluorescence, Nedd8 protein substrate, uHTS; Sentrin-specific protease 8 (Homo sapiens), Q96LD8; actives 0.64% (n = 360,000); recombinant SENP8; inhibition, % at 20 µM; in the data active means inhibition mostly above about 40%, no sharp cut-off; inactive means mostly below about 27%
SENP8 conf: human SENP8 protease inhibitors, confirmation, biochemical, Nedd8 protein substrate, single concentration; shares compounds with SENP8 block-2; inhibition, % at 25 µM; purified SENP8, Nedd8-AMC/pro-Nedd8 cleavage fluorescence, 30 min; actives 15% (n = 1,400); in the data active means inhibition mostly above about 39%, no sharp cut-off; inactive means mostly below about 34%
The depositor's hits bear a star; nt = no result shown. Hits are enriched below; roughly 3% of the tested compounds scored in any of these assays.

SMILES	PPC-1+TRAIL kill	SENP7 block	TRAIL sens C8	SENP8 block-1	SENP6 inh	SENP8 block-2	SENP8 conf
COc1cc(/C=C/C(=O)O)cc(S(=O)(=O)N2CCN(S(=O)(=O)c3ccc(Cl)cc3)CC2)c1OC	nt	-2	-48	-12	4	-3	nt
O=C(N/N=C/c1ccccn1)c1cccc(S(=O)(=O)N2CCCC2)c1	8	-2	13	1	5	45*	16
CSc1nnc(C)c(/C=C/NOCc2ccc(Cl)cc2)n1	14	7	-7	3	25	44*	40
C/C(=C\C(=O)c1ccc(C)o1)Nc1ccc2c(c1)OCO2	5	-2	10	-13	-9	47*	38
O=c1[nH]cnc2c1ncn2C1CCC(CO)O1 (stereo unspecified)	nt	nt	-13	nt	nt	4	nt
Cc1ccc(CN=Cc2[nH]c3ccc(Br)c(Cl)c3c2O)cc1	22	1	-21	1	23	44*	40
c1ccc(Nc2cc(Nc3ccccc3)[nH]n2)cc1	4	7	-5	-12	-19	55*	40
O=C(N/N=C/CCc1ccccc1)c1ccccc1	9	6	-19	-3	-8	47*	16
COc1ccc(/C=C/C(=O)NC(=S)Nc2ccc(N3CCN(C(C)=O)CC3)cc2)cc1	10	2	29	-3	-7	51*	13
O=c1cc(-c2ccccc2)oc2cc(O)cc(O)c12	nt	23	17	43	35	15	nt
O=C(NNc1ccccc1)Nc1cc(Cl)ccc1Cl	nt	nt	3	nt	nt	48*	10
CC1=[N+](C)N(c2ccccc2)C(=O)C1N=C/C=C/c1ccccc1 (stereo unspecified)	2	-7	-13	-11	-21	42*	5
O=C(COC(=O)c1ccc([N+](=O)[O-])o1)NC1CCS(=O)(=O)C1 (stereo unspecified)	11	4	-2	3	-8	50*	89*
N#CC(=C1CCCC1)c1nc(-c2cc3ccccc3oc2=O)cs1	23	16	14	-16	-13	-297	nt
Cc1ccc(CN2C(=O)CCC2C(=O)NCCc2ccccc2)cc1 (stereo unspecified)	nt	5	1	2	7	17	nt
N#CC1C(=N)Cc2ccccc2-c2ccccc21 (stereo unspecified)	nt	nt	3	nt	nt	12	nt
O=C(NNc1ccccc1[N+](=O)[O-])Nc1cccc(Cl)c1	8	2	31	1	-5	40*	25
CCOC(=O)c1ccc(-n2c(CN3CCN(CC)CC3)nc3ccc([N+](=O)[O-])cc3c2=O)cc1	4	8	-5	9	4	41*	15
NC(=O)C1CCN(c2oc(-c3ccccc3F)nc2S(=O)(=O)c2ccc(Cl)cc2)CC1	-19	-2	-7	-3	1	14	nt
Cc1ccc(C(=O)Nc2ccc(NC(=O)c3ccc(C)o3)cc2)o1	nt	-4	-10	1	18	-10	nt
Cc1cc(C)cc(NC(=O)c2cccc(C(=O)Nc3cc(C)cc(C)c3)n2)c1	nt	10	12	4	-5	-3	nt
COc1ccc(Br)c(C(=O)OCC(=O)N2CCC(Cc3ccccc3)CC2)c1	nt	-9	11	-7	-3	42*	7
CCOC(=O)[C@]12CCCC=C1N(Cc1cccc3ccccc13)C(=O)[C@H](CC(=O)N1CCN(C(=O)C3CC3)CC1)C2	nt	nt	11	nt	nt	11	nt
Nc1ncnc2c1ncn2[C@@H]1O[C@H](CNCc2ccc(OCC(=O)Nc3nccs3)cc2)[C@@H](O)[C@H]1O	nt	1	4	4	15	-5	nt
CCOc1ccc(NC(=O)CC2Nc3ccccc3NC2=O)cc1 (stereo unspecified)	2	7	4	4	11	-50	nt
SMILES	PPC-1+TRAIL kill	SENP7 block	TRAIL sens C8	SENP8 block-1	SENP6 inh	SENP8 block-2	SENP8 conf
O=C(O)c1cc(S(=O)(=O)NCCCN2CCCC2=O)ccc1Cl	nt	3	12	-4	11	4	nt
O=[N+]([O-])c1c(NCCCO)cc(SCc2ccco2)c2nonc12	-9	14	5	11	45	42*	29
CC1=NN(C(N)=S)C(=O)C1N=Nc1c(C)n(C)n(-c2ccccc2)c1=O (stereo unspecified)	nt	11	6	18	19	24	nt
O=C(Nc1ccccc1)c1ccc(Nc2c([N+](=O)[O-])cc([N+](=O)[O-])c3ccccc23)cc1	20	-4	31	-5	9	56*	31
Cc1ccc(Nc2cc(C)c(O)c(C)c2)cc1	nt	8	7	2	8	48*	67*
O=C1c2cc([N+](=O)[O-])cc3cc([N+](=O)[O-])cc(c23)C(=O)N1c1ccccn1	1	nt	8	nt	nt	43*	35
CN(C)c1cc[n+](/C(C(=S)Nc2ccc(SC(F)F)cc2)=C(/[O-])c2ccccc2)cc1	10	11	21	1	-11	44*	23
O=C(COC(=O)CNC(=O)c1ccccc1F)NC12CC3CC(CC(C3)C1)C2	nt	5	-1	8	14	8	nt
COc1cc(NC(=O)CCS(=O)(=O)c2ccc3c(c2)oc(=O)n3C)cc(OC)c1OC	nt	-7	7	-1	-4	3	nt
CC1CCC/C(=C\Nc2ccc(O)cc2)C1=O (stereo unspecified)	11	15	-16	-11	14	8	nt
Cc1ccc(Cl)cc1N1C(=O)CC(Sc2ccccc2N)C1=O (stereo unspecified)	nt	nt	-7	nt	nt	14	nt
Cc1cc(Br)ccc1-n1[nH]c(C)c(C=Nc2cccc3nsnc23)c1=O	11	14	-17	12	14	54*	12
CN1CCN(C(=O)c2c(NC(=O)c3ccco3)sc3c2CCC(C(C)(C)C)C3)CC1 (stereo unspecified)	14	-3	-11	-2	-1	-42	nt
O=C(OCC(=O)N(Cc1ccccc1)Cc1ccccc1)c1cccc(O)c1	nt	6	1	1	0	14	nt
Cc1ccc(NC(=O)C(=O)c2c(-c3ccccc3)cc3ccccn23)cc1S(=O)(=O)N1CCOCC1	11	2	9	14	31	52*	28
Cc1ccc(/C=N/NC(=O)c2ccncc2)s1	4	-8	-13	-4	-6	1	nt
CC(C)NC(=O)C1(C)CN(S(C)(=O)=O)CC(=O)N1C1CCN(Cc2ccccc2)CC1 (stereo unspecified)	nt	nt	-11	nt	nt	2	nt
COCCN1CCC(CO)C1 (stereo unspecified)	nt	nt	-2	nt	nt	9	nt
COc1cc(SC)ccc1C(=O)OCC(=O)N1CC(=O)Nc2ccccc21	nt	4	6	-4	-7	1	nt
